From PubChem BioAssay come the findings set out here.

The test system of assay [1] is Plasmodium falciparum Sir2 (PF13_0152, Sir2A). Nature of the assay: Plasmodium falciparum Sir2A binding compounds – biochemical, small-molecule microarray, 635 nm fluorescence, primary screen (AID 1098).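 Also: score merges spot fluorescence intensity with its signal-to-noise ratio.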 The following applies: fluorescence 635 nm, higher = more signal.
Assay [2] can be described thus: probe aDKK1 binding to arrayed compounds – biochemical, biotinylated probe, 635/667 nm fluorescence, primary screen (AID 1099).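 Also: score merges 667nm spot fluorescence with signal to noise across triplicate slides.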 The following applies: small-molecule microarray, higher = more signal.
Assay [3] can be described thus: probe aCHRDL2 binding to arrayed compounds – biochemical, biotinylated probe, 635/667 nm fluorescence, primary screen (AID 1100). The following applies: small-molecule microarray, higher = more signal.
Assay [4] in a line: change in splice reporter luminescence, either direction, cell-based, HEK293, spliceosome inhibition project, primary screen (AID 1101).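 Also: HEK293 cells carrying a splicing-competent luciferase reporter gene; test concentration not given here.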 Conditions: HEK293 splicing luciferase reporter, 24 h, higher = more signal, called active from +8 up or from −8 down. On the technique in general: Reporter assays use an easily measured gene product as a stand-in for the process of interest.
Assay [5] addresses Fibroblast growth factor 10 (Homo sapiens) (UniProt O15520). The assay can be described thus: compounds binding fibroblast growth factor 10 – biochemical, small-molecule microarray, 635 nm fluorescence, primary screen (AID 1102). The following applies: FGF10 binding, fluorescence 635 nm, higher = more signal.
Assay [6] has as its system glycogen synthase kinase-3 (GSK3A per assay name; protocol says GSK3B). The assay can be described thus: compounds binding glycogen synthase kinase-3 – biochemical, small-molecule microarray, 635 nm fluorescence, GSK3A, primary screen (AID 1103). Also: the record names both GSK3A and GSK3B. The following applies: fluorescence 635 nm, higher = more signal.
In assay [7] the target is Epidermal growth factor receptor (Homo sapiens) (UniProt P00533). The assay can be described thus: compounds binding epidermal growth factor receptor – biochemical, small-molecule microarray, 635 nm fluorescence, primary screen (AID 1104).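 Also: score merges 667 nm emission intensity with spot signal to noise over triplicate slides.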 Conditions: EGFR binding, higher = more signal.
Assay [8] concerns the target Follistatin-related protein 3 (Homo sapiens) (UniProt O95633). Nature of the assay: compounds binding follistatin-related protein 3 – biochemical, small-molecule microarray, 635 nm fluorescence, primary screen (AID 1105).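 Also: score merges emission near 667 nm and signal to noise per printed spot across three slides.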 The following applies: FSTL3 binding, higher = more signal.
Assay [9] deals with Dickkopf-related protein 1 (Homo sapiens) (UniProt O94907). Nature of the assay: small molecules binding DKK1 protein – biochemical, small-molecule microarray, 635 nm fluorescence scan, primary screen (AID 1106).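 Also: score merges emission near 667 nm with signal to noise over three replicate slides.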 The following applies: higher = more signal.
In assay [10] the test system is Inhibin beta A chain (activin A). The assay can be described thus: small molecules binding activin A – biochemical, small-molecule microarray, 635 nm fluorescence scan, primary screen (AID 1107).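 Also: mouse activin A protein probed at 4.33 µg/mL on printed slides; score merges bound-protein fluorescence near 667 nm with spot signal-to-noise.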 The following applies: INHBA, higher = more signal.
The test system of assay [11] is Human papillomavirus type 1a protein E7 (residues 44-93). The assay can be described thus: small molecules binding HPV E7 44-93 – biochemical, small-molecule microarray, residues 44-93, 635 nm fluorescence, primary screen (AID 1108).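 Also: E7 fragment applied at 1 µg/mL in TBST for 1 h at 4 C; score combines spot fluorescence with its signal to noise ratio.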 Conditions: fluorescence 635 nm, higher = more signal.
A short description of assay [12]: hepatitis C replication reporter changes, two-sided – Huh7 cells, luciferase reporter, HCV replication inhibitor project, primary screen (AID 1109).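 Also: huh7 hepatoma cells harbouring a luciferase neomycin HCV replicon reporter; luciferase luminescence as measure of HCV replicon replication; test concentration not given here.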 The following applies: Huh7 HCV replicon luciferase reporter, 48 h; higher = more signal.
Assay [13] concerns the target Left-right determination factor 2 (Homo sapiens) (UniProt O00292). Nature of the assay: small molecules binding LEFTY2 protein – biochemical, small-molecule microarray, 635 nm fluorescence scan, primary screen (AID 1110). The following applies: higher = more signal.
Assay [14] deals with Calmodulin-1 (Homo sapiens) (UniProt P0DP23). Nature of the assay: small molecules binding calmodulin-1 with EGTA – biochemical, small-molecule microarray, Cy5-labelled CALM1, profiling panel (AID 1111).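 Also: labelled calmodulin applied in Tris saline Tween buffer holding calcium plus EGTA and DTT.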 The following applies: Cy5-CALM1 binding fluorescence, higher = more signal.
Assay [15] has the same target. Nature of the assay: small molecules binding Ca-loaded calmodulin-1 – biochemical, small-molecule microarray, Cy5-labelled CALM1, plus calcium, artefact control for SMM control-protein annotation, profiling panel (AID 1112).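 Also: score merges spot fluorescence with signal to noise from triplicate slides.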 The following applies: Cy5-CALM1 binding fluorescence, higher = more signal.
Assay [16] can be described thus: probe aWnt5a binding to arrayed compounds – biochemical, biotinylated probe, 635/667 nm fluorescence, primary screen (AID 1113).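 Also: score merges 667 nm fluorescence intensity with signal-to-noise per printed feature.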 The following applies: small-molecule microarray, higher = more signal.
Assay [17] in a line: probe aShh binding to arrayed compounds – biochemical, biotinylated probe, 635/667 nm fluorescence, primary screen (AID 1114).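 Also: probe is biotin-labelled aShh protein from a stem cell growth factor screen; measures binding of labelled protein to compounds printed on the slide; score merges feature fluorescence at 667 nm with signal-to-noise.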 The following applies: small-molecule microarray, higher = more signal.
Assay [18] can be described thus: probe aNog binding to arrayed compounds – biochemical, biotinylated probe, 635/667 nm fluorescence, primary screen (AID 1115).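 Also: probe is biotinylated aNog protein used at 0.15 µg/mL for 1 h at 4 C; z-score combines 667 nm fluorescence of each spot with its signal to noise.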 The following applies: small-molecule microarray, higher = more signal.
The target of assay [19] is Torsin-1A-interacting protein 1 (Homo sapiens) (UniProt Q5JTV8). Nature of the assay: compound microarray binding of lysate hLAP1 – cell lysate, small-molecule microarray, COS7 lysate, 635/667 nm fluorescence, primary screen (AID 1116). The following applies: 635 nm fluorescence, higher = more signal.
For assay [20], the target named is Alpha-bungarotoxin (Bungarus multicinctus) (UniProt P60615). The assay can be described thus: compounds binding labelled alpha-BTX control protein – biochemical, small-molecule microarray, Alexa647 label, 635/667 nm fluorescence, artefact control for SMM control protein annotation, profiling panel (AID 1117). Conditions: alpha-BTX-A647 binding fluorescence, higher = more signal.

Calls of active or inactive are those of the source.

Chain of Follistatin-related protein 3 (Homo sapiens) (O95633 whole entry, looked up): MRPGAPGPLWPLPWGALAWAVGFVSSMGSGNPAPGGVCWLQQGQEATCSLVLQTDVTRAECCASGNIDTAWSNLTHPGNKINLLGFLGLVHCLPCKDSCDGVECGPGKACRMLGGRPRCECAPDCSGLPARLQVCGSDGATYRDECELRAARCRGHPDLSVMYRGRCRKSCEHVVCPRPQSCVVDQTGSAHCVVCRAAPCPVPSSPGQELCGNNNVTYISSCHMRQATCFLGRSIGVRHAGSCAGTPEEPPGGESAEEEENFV
Chain of Fibroblast growth factor 10 (Homo sapiens) (O15520 whole entry, looked up): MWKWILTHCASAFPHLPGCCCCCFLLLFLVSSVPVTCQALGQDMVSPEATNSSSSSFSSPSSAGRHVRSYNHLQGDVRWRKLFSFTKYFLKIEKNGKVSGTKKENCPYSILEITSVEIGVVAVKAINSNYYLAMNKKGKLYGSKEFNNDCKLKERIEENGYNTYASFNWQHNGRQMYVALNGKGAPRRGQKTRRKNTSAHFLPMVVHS
Chain of Epidermal growth factor receptor (Homo sapiens) (P00533 whole entry, looked up): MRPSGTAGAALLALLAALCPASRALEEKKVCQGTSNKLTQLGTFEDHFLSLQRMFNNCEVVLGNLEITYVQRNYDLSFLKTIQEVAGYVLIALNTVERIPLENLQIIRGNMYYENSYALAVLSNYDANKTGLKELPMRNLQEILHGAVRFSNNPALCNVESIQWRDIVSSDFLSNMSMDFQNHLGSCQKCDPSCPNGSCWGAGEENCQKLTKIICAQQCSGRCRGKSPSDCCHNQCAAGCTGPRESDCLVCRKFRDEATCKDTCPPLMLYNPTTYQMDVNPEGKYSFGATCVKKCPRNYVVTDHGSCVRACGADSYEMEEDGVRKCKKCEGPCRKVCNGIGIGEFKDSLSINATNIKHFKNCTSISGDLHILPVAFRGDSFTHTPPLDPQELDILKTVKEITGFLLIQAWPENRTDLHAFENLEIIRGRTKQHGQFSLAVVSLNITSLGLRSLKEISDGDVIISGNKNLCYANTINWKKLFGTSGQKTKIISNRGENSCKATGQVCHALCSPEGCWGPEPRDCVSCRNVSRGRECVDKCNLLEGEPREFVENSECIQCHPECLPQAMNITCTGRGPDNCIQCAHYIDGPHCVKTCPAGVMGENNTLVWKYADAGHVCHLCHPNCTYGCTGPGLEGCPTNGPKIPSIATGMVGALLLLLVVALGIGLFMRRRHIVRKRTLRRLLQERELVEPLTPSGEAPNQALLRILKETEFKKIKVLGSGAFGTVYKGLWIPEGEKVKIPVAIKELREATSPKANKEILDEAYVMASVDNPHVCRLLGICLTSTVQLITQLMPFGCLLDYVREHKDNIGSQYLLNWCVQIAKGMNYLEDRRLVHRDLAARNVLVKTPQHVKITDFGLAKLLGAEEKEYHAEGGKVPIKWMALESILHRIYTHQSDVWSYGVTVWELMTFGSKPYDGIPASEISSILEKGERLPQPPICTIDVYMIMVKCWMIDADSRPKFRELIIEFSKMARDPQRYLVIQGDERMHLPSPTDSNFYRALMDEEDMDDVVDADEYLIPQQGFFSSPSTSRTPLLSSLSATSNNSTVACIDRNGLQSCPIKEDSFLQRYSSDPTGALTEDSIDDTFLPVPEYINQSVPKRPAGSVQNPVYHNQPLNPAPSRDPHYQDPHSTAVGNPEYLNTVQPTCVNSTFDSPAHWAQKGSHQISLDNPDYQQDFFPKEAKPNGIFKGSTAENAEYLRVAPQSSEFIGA
Chain of Dickkopf-related protein 1 (Homo sapiens) (O94907 whole entry, looked up): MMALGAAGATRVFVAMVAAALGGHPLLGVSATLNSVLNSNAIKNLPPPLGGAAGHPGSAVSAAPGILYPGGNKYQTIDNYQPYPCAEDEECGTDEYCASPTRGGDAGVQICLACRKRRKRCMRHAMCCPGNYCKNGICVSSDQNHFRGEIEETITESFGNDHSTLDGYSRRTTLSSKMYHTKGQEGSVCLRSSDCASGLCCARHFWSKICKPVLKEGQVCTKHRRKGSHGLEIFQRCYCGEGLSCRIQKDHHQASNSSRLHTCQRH
Chain of Alpha-bungarotoxin (Bungarus multicinctus) (P60615 whole entry, looked up): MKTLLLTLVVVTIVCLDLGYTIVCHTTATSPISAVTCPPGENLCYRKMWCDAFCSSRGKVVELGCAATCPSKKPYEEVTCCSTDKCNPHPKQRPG
Chain of Torsin-1A-interacting protein 1 (Homo sapiens) (Q5JTV8 whole entry, looked up): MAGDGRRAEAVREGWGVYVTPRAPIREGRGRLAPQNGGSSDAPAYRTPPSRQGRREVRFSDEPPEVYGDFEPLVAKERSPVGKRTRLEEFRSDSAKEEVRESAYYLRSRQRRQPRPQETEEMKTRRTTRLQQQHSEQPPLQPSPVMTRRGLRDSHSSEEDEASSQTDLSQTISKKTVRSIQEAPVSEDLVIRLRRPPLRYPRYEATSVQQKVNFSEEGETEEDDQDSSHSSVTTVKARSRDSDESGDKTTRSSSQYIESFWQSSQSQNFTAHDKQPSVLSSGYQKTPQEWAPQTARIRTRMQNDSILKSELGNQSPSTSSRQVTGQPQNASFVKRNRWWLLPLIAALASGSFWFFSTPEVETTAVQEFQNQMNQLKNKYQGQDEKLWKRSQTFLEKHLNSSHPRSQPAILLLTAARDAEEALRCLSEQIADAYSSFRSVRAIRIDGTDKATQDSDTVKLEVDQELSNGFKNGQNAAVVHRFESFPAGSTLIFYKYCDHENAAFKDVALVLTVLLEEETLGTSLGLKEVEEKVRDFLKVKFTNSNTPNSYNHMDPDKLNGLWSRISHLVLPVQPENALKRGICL
Chain of Left-right determination factor 2 (Homo sapiens) (O00292 whole entry, looked up): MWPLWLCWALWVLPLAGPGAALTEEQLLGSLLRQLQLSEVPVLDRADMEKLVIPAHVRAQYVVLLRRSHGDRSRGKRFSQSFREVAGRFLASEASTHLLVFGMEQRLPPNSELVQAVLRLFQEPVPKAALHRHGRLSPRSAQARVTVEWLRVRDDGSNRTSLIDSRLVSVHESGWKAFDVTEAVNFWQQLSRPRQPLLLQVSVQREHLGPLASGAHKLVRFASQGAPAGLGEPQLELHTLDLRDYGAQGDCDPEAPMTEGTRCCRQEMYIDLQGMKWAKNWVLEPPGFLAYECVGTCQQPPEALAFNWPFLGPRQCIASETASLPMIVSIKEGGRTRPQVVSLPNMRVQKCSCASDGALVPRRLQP

On to `O=C1O[C@H](c2ccccc2)[C@H](c2ccccc2)N2[C@H]1[C@@H](C(=O)N1CCN(c3ncccn3)CC1)[C@]1(C(=O)Nc3ccc(C#CC4(O)CCCCCC4)cc31)[C@H]2c1ccc(O)cc1`, for which the composite z-score in [1] is 1.54; in [2], 0.111; in [3] it was -0.156; in assay [5] it was 0.989; in assay [6] it was 1; in [7], 0.241. In addition, the composite z-score stood at 0.764 in [8]; 0.185 in assay [9]; 0.0022 in assay [10]; 1.07 in [11]; 0.15 in assay [13]; 1.14 in assay [14]. The composite z-score in assay [15] is 0.792; in assay [16] it was -0.0037; in [17] it was 0.106; in assay [18] it was -0.0496; in [19], 0.679; in [20], 2.18. In addition, the z-score was -0.262 (inactive) in assay [4] and -0.317 in assay [12].

On to `CCCCN1CC=CC23O[C@@H]4C=CCCOC(=O)C4[C@H]2C(=O)N(CCO)[C@@H]3C1=O` (stereo not given in full), for which the composite z-score was -1.33 in assay [1]; -0.364 in assay [2]; 0.297 in [3]; 0.107 in [5]; -0.248 in [6]; -1.19 in assay [7]. The composite z-score was -0.838 in assay [8]; -0.587 in assay [9]; 0.0542 in assay [10]; -0.548 in [11]; -1.02 in assay [13]; -0.555 in assay [14]. The composite z-score in assay [15] was -0.436; in [16], -0.298; in assay [17], 0.149; in [18], -0.249; in assay [19], -0.997; in assay [20] it was -0.363. In addition, the z-score in assay [4] was 0.244 (inactive); in [12], -0.161.

As for `COCCOC(=O)N1C(=O)[C@@]2(c3cc(C#CC4=CCCCC4)ccc31)[C@H](c1ccc(O)cc1)N1[C@H](c3ccccc3)[C@H](c3ccccc3)OC(=O)[C@H]1[C@@H]2C(=O)N1CCc2cc(OC)c(OC)cc2C1`, the composite z-score worked out at 0.835 in [1]; 0.15 in assay [2]; 0.338 in assay [3]; 0.415 in assay [5]; 0.202 in [6]; 0.0275 in [7]. Moreover, the composite z-score was 0.227 in assay [8]; 0.0375 in [9]; 0.545 in assay [10]; 1.06 in [11]; -0.231 in [13]; 1.12 in assay [14]. Besides, the composite z-score was 0.516 in [15]; -0.0332 in assay [16]; 0.0796 in assay [17]; 0.453 in assay [18]; 2.23 in assay [19]; 0.924 in [20]. In addition, the z-score in [4] is 0.864 (inactive); in assay [12], -0.993.

Regarding `CO[C@H]1O[C@H](CO)[C@@H](OC(=O)CCc2ccccc2)[C@@H]2OC(=O)[C@@H](Cc3ccc4ccccc4c3)C/C=C/C[C@H](Cc3ccc4ccccc4c3)C(=O)O[C@@H]12`, the composite z-score in assay [1] was 1.08; in assay [2], -0.653; in [3], 0.46; in assay [5] it was -0.361; in assay [6] it was -0.346; in assay [7], -0.691. Besides, the composite z-score in assay [8] was 0.0223; in assay [9] it was -1.19; in assay [10], 0.499; in [11], 0.349; in assay [13], -0.817; in [14], -0.452. Further, the composite z-score in [15] is -0.119; in [16], -0.202; in assay [17] it was -0.0709; in assay [18] it was -0.266; in assay [19], -0.0222; in assay [20], 1.33. Besides, the z-score was -0.779 (inactive) in assay [4] and 0.228 in assay [12].

For the compound `O=C1NC(=O)C2C1C=CC(C(O)C1CCCCC1)N2Nc1ccccn1` (stereo not given), the composite z-score in assay [1] is 0.488; in [2] it was 0.174; in assay [3], 0.279; in [5], 0.355; in [6] it was -0.133; in [7], 0.391. Besides, the composite z-score in assay [8] is 0.402; in [9] it was 0.254; in assay [10] it was 1.26; in assay [11] it was 0.657; in [13], 0.372; in assay [14], 0.5. Besides, the composite z-score in assay [15] is 0.469; in assay [16], -0.0478; in assay [17], 0.321; in [18], 0.69; in [19], -0.26; in assay [20], 0.353. In addition, the z-score in assay [4] was 1.31 (inactive); in assay [12], -0.442.
